Laboratory results taken from PubChem BioAssay (EPA / NIEHS).
Several values for one entry are separate records, joined by “and”; a condition that tells them apart may be missing. Equal entries are not always repeated. Records with an inconclusive call do not appear. Activity calls are given as the source filed them. How the source made its calls: active means hit-call score of the fitted dose curve at least 0.9, where 1 is the maximum; inconclusive means response in the unintended direction; inactive means score below 0.9.

Target: human Peroxisome Proliferator-activated Receptor alpha (PPARa), PPARA (gene 5465) (UniProt Q07869)
Sequence (Q07869 whole entry, looked up): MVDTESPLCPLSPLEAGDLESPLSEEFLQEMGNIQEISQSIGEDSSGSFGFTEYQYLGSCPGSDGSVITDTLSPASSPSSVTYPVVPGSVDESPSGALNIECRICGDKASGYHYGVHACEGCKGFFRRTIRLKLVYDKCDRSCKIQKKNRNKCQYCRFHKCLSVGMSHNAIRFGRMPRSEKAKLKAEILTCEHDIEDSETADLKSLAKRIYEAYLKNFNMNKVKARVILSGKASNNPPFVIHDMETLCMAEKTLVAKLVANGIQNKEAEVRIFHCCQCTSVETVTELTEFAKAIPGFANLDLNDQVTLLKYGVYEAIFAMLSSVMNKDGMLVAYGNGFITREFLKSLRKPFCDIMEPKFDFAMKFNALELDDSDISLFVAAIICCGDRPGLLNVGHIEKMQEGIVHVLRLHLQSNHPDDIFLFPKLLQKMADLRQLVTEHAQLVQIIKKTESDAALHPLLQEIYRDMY
Test: NVS_NR_hPPARa: NovaScreen (NVS) Nuclear Receptor Binding Assay for human Peroxisome Proliferator-activated Receptor alpha (PPARa) (AID 2283359);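 further: activity means loss of TR-FRET signal versus DMSO baseline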
How it was run: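 One-hour incubation, cell-free extracted protein, TR-FRET binding readout; signal loss vs DMSO scored. Screen: 25 uM duplicates, confirmatory dose series for actives.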

Structure (SMILES) | outcome | AC50
Cc1cc(Cl)ccc1O | inactive | 
Oc1cc(Cl)c(Cl)cc1Cl | inactive | 
CCCCCCCCCCCCOS(=O)(=O)O |  | 15.8 µM (active) and 8.71 µM (active)
N#CCCC(Br)(C#N)CBr (stereo unspecified) | inactive | 

Target: PGR (gene 5241) (UniProt P06401)
Sequence (P06401 whole entry, looked up): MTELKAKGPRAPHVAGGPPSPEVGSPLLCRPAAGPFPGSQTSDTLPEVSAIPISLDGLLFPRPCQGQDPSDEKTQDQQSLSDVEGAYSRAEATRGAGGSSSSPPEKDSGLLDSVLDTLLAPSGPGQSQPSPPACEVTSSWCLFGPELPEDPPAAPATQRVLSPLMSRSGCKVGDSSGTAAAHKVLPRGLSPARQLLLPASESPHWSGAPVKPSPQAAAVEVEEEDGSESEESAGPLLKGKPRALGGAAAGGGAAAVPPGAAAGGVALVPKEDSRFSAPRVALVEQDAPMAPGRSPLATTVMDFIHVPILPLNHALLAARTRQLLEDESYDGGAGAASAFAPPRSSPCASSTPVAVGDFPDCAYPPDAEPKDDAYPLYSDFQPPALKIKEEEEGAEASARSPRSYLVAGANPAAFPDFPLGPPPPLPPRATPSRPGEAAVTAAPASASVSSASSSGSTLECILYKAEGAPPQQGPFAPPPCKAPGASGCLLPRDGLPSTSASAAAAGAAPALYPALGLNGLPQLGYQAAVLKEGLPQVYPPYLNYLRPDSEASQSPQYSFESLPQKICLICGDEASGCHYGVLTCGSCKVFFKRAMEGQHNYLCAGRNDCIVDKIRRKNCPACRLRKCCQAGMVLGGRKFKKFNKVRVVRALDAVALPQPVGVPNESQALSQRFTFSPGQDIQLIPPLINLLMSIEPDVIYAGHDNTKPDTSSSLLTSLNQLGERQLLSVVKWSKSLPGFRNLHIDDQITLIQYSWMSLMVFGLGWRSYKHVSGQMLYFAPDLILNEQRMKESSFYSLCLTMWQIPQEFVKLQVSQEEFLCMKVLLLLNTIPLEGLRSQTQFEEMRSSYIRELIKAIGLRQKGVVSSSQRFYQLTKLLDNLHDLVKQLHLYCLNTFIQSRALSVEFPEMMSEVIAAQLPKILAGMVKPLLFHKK
Test: NVS_NR_hPR: NovaScreen (NVS) Nuclear Receptor Binding Assay for human Progestron Receptor (PR) (AID 2283360);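 further: active means loss of bound radioligand signal versus DMSO baseline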
How it was run: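 Radioligand competition binding on receptor extracted from T47D cells, read by scintillation counting 18 h after dosing. Loss of signal versus DMSO; primary screen in duplicate at 25 uM, actives followed in concentration series.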

Structure (SMILES) | AC50 | outcome
O=[N+]([O-])c1ccc(Nc2ccccc2)cc1 | 37.6 µM (active) | 
Cc1ccccc1OP(=O)(Oc1ccccc1)Oc1ccccc1 |  | inactive
CCOC(=O)C(SP(=S)(OC)OC)c1ccccc1 (stereo unspecified) |  | inactive
Cc1ccccc1OP(=O)(Oc1ccccc1C)Oc1ccccc1C |  | inactive
C[C@]12CC[C@@H](O)C[C@@H]1CC[C@@H]1[C@@H]2CC[C@]2(C)C(=O)CC[C@@H]12 |  | inactive
O=C1C=CC(=O)c2ccccc21 | 38.6 µM (active) | 
O=C(O)C1(c2ccc3c(c2)OC[C@H](Cc2ccc(-c4ccccc4)cc2)[C@H]3O)CCCC1 |  | inactive
OC(Cc1ccccc1Cl)(Cn1[nH]cnc1=S)C1(Cl)CC1 (stereo unspecified) |  | inactive

Target: human Thyroid Receptor Alpha (TRa), THRA (gene 7067) (UniProt P10827)
Sequence (P10827 whole entry, looked up): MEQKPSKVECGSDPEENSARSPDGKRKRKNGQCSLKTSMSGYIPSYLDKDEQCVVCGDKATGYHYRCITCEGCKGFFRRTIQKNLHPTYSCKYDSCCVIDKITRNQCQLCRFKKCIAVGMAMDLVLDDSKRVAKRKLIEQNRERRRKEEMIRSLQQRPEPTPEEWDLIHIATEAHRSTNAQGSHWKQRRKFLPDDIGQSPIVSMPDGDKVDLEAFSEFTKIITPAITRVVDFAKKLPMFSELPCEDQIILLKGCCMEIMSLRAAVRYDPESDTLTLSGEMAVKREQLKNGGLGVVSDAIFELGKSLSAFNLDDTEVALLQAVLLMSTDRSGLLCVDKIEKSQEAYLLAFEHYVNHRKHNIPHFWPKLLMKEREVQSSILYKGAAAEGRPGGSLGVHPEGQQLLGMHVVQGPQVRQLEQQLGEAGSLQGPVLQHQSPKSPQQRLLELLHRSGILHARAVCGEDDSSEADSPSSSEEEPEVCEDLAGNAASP
Test: NVS_NR_hTRa_Antagonist: NovaScreen (NVS) Nuclear Receptor Binding Assay for human Thyroid Receptor Alpha Antagonism (TRa) (AID 2283362);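 further: activity is loss of signal relative to DMSO baseline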
How it was run: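 AlphaLISA chemiluminescent immunoassay readout, taken 1 h post-dosing in a cell-free system with extracted protein. Activity was scored as signal loss against DMSO negative control, from duplicate single-concentration (25 uM) testing followed by concentration-response follow-up.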

Structure (SMILES) | AC50 | outcome
Nc1ccc(N)cc1 | 31.7 µM (active) | 
CCOc1cc(C=O)ccc1O |  | inactive
Nc1ncn[nH]1 |  | inactive

Target: Glucocorticoid receptor (Homo sapiens) (UniProt P04150)
Sequence (P04150 whole entry, looked up): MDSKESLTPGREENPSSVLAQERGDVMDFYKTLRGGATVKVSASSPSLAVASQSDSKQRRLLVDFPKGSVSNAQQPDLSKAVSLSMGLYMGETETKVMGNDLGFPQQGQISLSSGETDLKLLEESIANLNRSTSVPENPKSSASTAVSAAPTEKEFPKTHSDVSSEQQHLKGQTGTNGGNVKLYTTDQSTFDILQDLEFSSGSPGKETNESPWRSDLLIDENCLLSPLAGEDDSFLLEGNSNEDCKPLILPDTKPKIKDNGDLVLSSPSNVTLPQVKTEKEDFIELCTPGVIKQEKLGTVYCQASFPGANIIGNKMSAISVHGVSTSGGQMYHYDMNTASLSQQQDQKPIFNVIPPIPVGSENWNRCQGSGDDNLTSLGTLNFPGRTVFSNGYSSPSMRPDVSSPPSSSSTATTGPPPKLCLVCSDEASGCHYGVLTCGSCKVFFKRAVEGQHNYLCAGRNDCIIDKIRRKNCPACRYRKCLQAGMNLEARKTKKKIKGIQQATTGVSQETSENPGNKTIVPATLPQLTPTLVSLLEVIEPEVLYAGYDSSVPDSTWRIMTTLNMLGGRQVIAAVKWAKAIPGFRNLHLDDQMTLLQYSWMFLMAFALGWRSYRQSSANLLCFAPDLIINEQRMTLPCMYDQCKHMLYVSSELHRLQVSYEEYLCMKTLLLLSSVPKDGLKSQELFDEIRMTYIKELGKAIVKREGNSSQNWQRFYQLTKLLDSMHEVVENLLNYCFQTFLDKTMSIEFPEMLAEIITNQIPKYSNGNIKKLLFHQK
Test: NVS_NR_hGR: NovaScreen (NVS) Nuclear Receptor Binding Assay for human Glucocorticoid Receptor (GR) (AID 2283363);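 on AC50: activity is loss of specific radioligand binding signal relative to DMSO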
How it was run: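 Single-readout cell-free binding: radioligand plus extracted receptor, 16-hour dosing, filter radiodetection; 25 uM duplicate primary, concentration series secondary.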

Structure (SMILES) | AC50 | outcome
[Cl][Sn]([c]1ccccc1)([c]1ccccc1)[c]1ccccc1 | 3.31 µM (active) | 
Cc1cccc(OP(=O)(Oc2cccc(C)c2)Oc2cccc(C)c2)c1 |  | inactive
CC(O)(CS(=O)(=O)c1ccc(F)cc1)C(=O)Nc1ccc(C#N)c(C(F)(F)F)c1 (stereo unspecified) |  | inactive
Cc1ccc2nc3sc(=O)sc3nc2c1 | 1.64 µM (active) | 
O=C1C=CC(=O)c2ccccc21 | 4.63 µM (active) | 
CCCCCCCCCCCCOS(=O)(=O)O | 11.6 µM (active) and 12.7 µM (active) | 

Target: Nuclear receptor subfamily 1 group I member 2 (Homo sapiens) (UniProt O75469)
Sequence (O75469 whole entry, looked up): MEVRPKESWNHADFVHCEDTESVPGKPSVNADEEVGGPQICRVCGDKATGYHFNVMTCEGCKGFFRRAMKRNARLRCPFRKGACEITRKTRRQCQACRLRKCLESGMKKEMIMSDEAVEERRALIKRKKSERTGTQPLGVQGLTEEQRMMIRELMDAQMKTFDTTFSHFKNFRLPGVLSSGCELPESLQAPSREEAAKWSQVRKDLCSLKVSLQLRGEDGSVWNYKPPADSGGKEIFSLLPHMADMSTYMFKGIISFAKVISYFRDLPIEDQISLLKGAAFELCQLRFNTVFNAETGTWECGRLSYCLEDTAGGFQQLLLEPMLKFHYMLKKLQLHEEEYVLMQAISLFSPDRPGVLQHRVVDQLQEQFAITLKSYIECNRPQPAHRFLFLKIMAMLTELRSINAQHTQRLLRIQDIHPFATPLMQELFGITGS
Test: NVS_NR_hPXR: NovaScreen (NVS) Nuclear Receptor Binding Assay for human Pregnane X Receptor (PXR) (AID 2283365);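 further: a drop in FRET signal versus DMSO baseline means the compound binds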
How it was run: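 TR-FRET signal read at 2 h in a cell-free human PXR binding format. DMSO served as negative control and baseline; activity scored as signal loss. Single-concentration duplicate screen (25 uM), then concentration-response follow-up.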

Structure (SMILES) | AC50 | outcome
Nc1ccc(N)cc1 | 25 µM (active) | 
O=c1[nH]c(=O)n(Cl)c(=O)n1Cl |  | inactive
COc1ccc(N)cc1 |  | inactive
CC(O)(CS(=O)(=O)c1ccc(F)cc1)C(=O)Nc1ccc(C#N)c(C(F)(F)F)c1 (stereo unspecified) |  | inactive
Nc1ncn[nH]1 |  | inactive
CCCCCCCCCCCCOS(=O)(=O)O | 38.1 µM (active) and 17.4 µM (active) | 
COc1nn(C(=O)NS(=O)(=O)c2ccccc2OC(F)(F)F)c(=O)n1C | 23.4 µM (active) | 
O=C(CBr)c1ccc(O)cc1 |  | inactive
CCOP(=S)(OCC)O/N=C(\C#N)c1ccccc1 |  | inactive
O=CCCl |  | inactive
